# Mito fusion act – qHTS Assay for Small Molecule Inhibitors of Mitochondrial Division or Activators of Mitochondrial Fusion | Potency, µM (doses to about 46.1 µM), without a hit: top-dose growth rescue (activation), most hits filed as activators | S. cerevisiae fusion-defective mutant growth rescue, CellTiterGlo 48 h | 0.23% of 320,000 active; also: % of control where 0% means no effect; nearly all actives have a fitted effect of over 45% in size
#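 Read-out: ATP-based luminescence (CellTiterGlo, 10 min ambient) reporting growth of fusion-defective ts yeast after 48 hours at 37C on glycerol/ethanol YPEG medium in the presence of compound.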
# AT treatment – qHTS Assay for Identifying a Potential Treatment of Ataxia-Telangiectasia | F2112 A-T fibroblasts, KAP-1 phosphorylation AlphaLISA; neocarzinostatin DNA damage 30 min before lysis | Potency, µM (titrated, usually from 57.5 µM), inactives show top-dose activation, usual class: activators | 0.19% of 320,000 active; also: % of control where 0% means no effect; nearly all actives have a fitted effect of over 45% in size
#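 ATM-like activity read as KAP-1 phosphorylation via AlphaLISA donor/acceptor antibody pairs after lysis and 6 hr at 25C. Cells were ATM-null patient fibroblasts (F2112, hTERT), dosed 60 min, then exposed to the DSB inducer NCS for 30 min.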
# MCF10A rerep – A quantitative high throughput screen for small molecules that induce DNA re-replication in MCF 10a normal breast cells | MCF 10A DNA re-replication, Hoechst nuclear intensity, 48 h | Potency, µM (series often up to 46.1 µM), without a hit: top-dose activity, positive = re-replication, hits mostly activators | 2.9% of 350,000 active; also: % of control where 0% means no effect; nearly all actives have a fitted effect of over 50% in size
# a7 integrin act – qHTS for Activators of Integrin-Mediated Alleviation for Muscular Dystrophy; alpha7betagal myoblasts, beta-gal FDG fluorescence, 48 h; Potency, µM (titrated, usually from 38.3 µM), for inactives: at the highest dose activation, most hits filed as activators; 0.064% of 350,000 active;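 also: 100% = response of the positive control SU9516; nearly all actives have a fitted effect of over 60% in size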
#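 Alpha7betagal+/- myoblasts (passage 13) were plated 16-24 hr, then exposed to compounds (1:260 dilution of DMSO stock) for 48 hours at 37C. After MPER lysis, β-galactosidase reporter activity was read as FDG fluorescence (ex 480/em 540) after 30 minutes.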
# SW480 rereplic – A quantitative high throughput screen for small molecules that induce DNA re-replication in SW480 colon adenocarcinoma cells | Potency, µM (highest dose often 46.1 µM), for inactives: at the top dose re-replication activation, actives largely listed as activators | 1.8% of 340,000 active | AID 624297, 2012 | SW480 DNA re-replication, Hoechst DNA content imaging, 48 h; also: % of control where 0% means no effect; nearly all actives have a fitted effect of over 55% in size
#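 Treated cells incubate 48 hr (37 C, 5% CO2), are stained 40 min with Hoechst, and nuclear fluorescence is enumerated; a rise in nuclei with high DNA signal marks re-replication.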
# * = called active by the depositor; ? = inconclusive; . = not tested or not shown; [ ] = dose if it differs, or a comment. Only some compounds are listed: those with a hit (about 4.2% of all), similar ones and a draw of the others. Calls follow the shape of the dose curve; as a rule, active = well fitted activation curve with a large enough effect; inconclusive = small, poorly fitted or top-dose-only effect; inactive = no such curve, though single readings can be large or run the other way. Potency is read from the fitted curve at half-maximal effect.
SMILES,Mito fusion act,AT treatment,MCF10A rerep,a7 integrin act,SW480 rereplic
CCCCCCCC/C=C\CCCCCCCCN,.,.,-3.5%,.,0.6%
NC(=O)c1ccnc2c(O)cccc12,-1.5%,-5.4%,4.1%,.,-0.1%
Cc1nc2cc(NC(=O)CS(=O)(=O)c3ccc(F)cc3)ccc2s1,4.8%,-2.2%,?,26.0%,-4.9%
Cc1cc(NC(=O)CSc2nnnn2C)n(-c2ccccc2)n1,0.7%,0.8%,6.51µM*,-7.1%,4.11µM*
Cc1ccc(S(=O)(=O)N2CCOCC2)cc1C(=O)N1c2ccccc2Sc2ccccc21,8.9%,0.9%,3.9%,-32.5%,-5.0%
O=S1(=O)c2ccc(Br)cc2N2CCC[C@H]2CN1Cc1ccccc1,.,11.1%,2.59µM*,-15.0%,5.17µM*
CC(=O)c1c(N2CCN(c3ccccc3)CC2)nc(=S)n(-c2ccccc2)c1C,-4.4%,0.9%,20.6µM*,19.2%,13.2%
CC(C(=O)NC1CCCC1)N(C(=O)c1snc(C(N)=O)c1N)c1ccc2c(c1)OCCO2 (stereo not drawn),2.7%,-9.5%,12.9%,4.1%,2.9%
Cc1ccc(C(=O)N2CCCC(C(F)(F)F)C2)cc1S(=O)(=O)N1CCOCC1 (stereo not drawn),1.5%,-3.1%,-2.2%,16.6%,?
C[C@@H]1CN([C@H](C)CO)C(=O)CCCn2cc(nn2)CO[C@H]1CN(C)S(=O)(=O)c1cccc(F)c1,.,.,.,-4.5%,.
C=C1CC[C@H](O)C/C1=C/C=C1\CCC[C@]2(C)[C@@H]([C@H](C)CC[C@@H](O)C(C)(C)O)CC[C@@H]12,.,.,?,.,20.6%
COCCNC(=O)/C(C#N)=C/c1c(N2CCN(C)CC2)nc2c(C)cccn2c1=O,1.5%,-20.0%,-6.1%,7.2%,20.6µM*
CC(=O)C1=NN(c2ccccc2)C(c2cccs2)N1c1ccc(N(C)C)cc1 (stereo not drawn),-1.4%,.,?,-51.8%,?
Cc1cc(C(=O)COc2cccnc2[N+](=O)[O-])c(C)n1-c1ccccc1,1.9%,-0.8%,20.2%,-3.9%,-1.2%
N#CCSc1n[nH]c2nc3c(c(=O)n12)C1(CCCC1)Cc1ccccc1-3,13.0%,12.0%,10.3µM*,-6.4%,-3.1%
O=P(O)(CCc1ccncc1)CN1CCCCC1,0.9%,-3.2%,5.8µM*,36.0%,?
COc1ccccc1C1c2ccc3ccccc3c2Oc2ncn(CCCO)c(=N)c21 (stereo not drawn),10.7%,13.1%,?,-61.4%,130.4%
CC(=O)NN1C(=O)c2ccccc2NC1c1ccc([N+](=O)[O-])o1 (stereo not drawn),-0.1%,0.4%,15.4%,2.0%,23.1µM*
Cc1ccc(S(=O)(=O)N2CCOCC2)cc1NC(=O)COC(=O)COc1ccc(C#N)cc1,.,.,.,2.5%,.
Cc1cc(C)cc(NS(=O)(=O)c2c(C(=O)N3CCCCCC3)c(C)n(C)c2C)c1,17.9%,-2.9%,0.0%,0.3%,-2.3%
O=C(CSc1nc2ccccc2c(=O)n1-c1ccccc1)N/N=C/C=C/c1ccccc1[N+](=O)[O-],-6.7%,-5.8%,4.61µM*,?,13.9%
CN(C)C(CNC(=S)Nc1ccccc1Cl)c1cccnc1 (stereo not drawn),-4.4%,2.2%,-25.5%,4.0%,-2.4%
N#Cc1cccnc1N1CCN(C(=O)COCC(=O)O)CC1,1.0%,-5.6%,4.2%,-6.7%,-12.2%
Cc1ccc(-n2c(C)cc(C(=O)COc3cccnc3[N+](=O)[O-])c2C)cc1,-4.5%,-1.8%,20.6µM*,-11.9%,?
COc1ccccc1/C=N/NC(=O)CSc1cc(C)nc2ccccc12,-6.3%,-3.6%,13µM*,-6.4%,?
SMILES,Mito fusion act,AT treatment,MCF10A rerep,a7 integrin act,SW480 rereplic
O=C(CSc1nc2ncc(Cl)cc2[nH]1)c1c[nH]c2ccccc12,-0.5%,2.0%,23.1µM*,21.0%,24.8%
Cc1nn(CC(=O)NCc2ccc(-n3cccn3)cc2)c(C)c1[N+](=O)[O-],-4.4%,0.0%,0.2%,3.1%,0.517µM*
COc1ccc(CCNC(=O)Cn2nnc(C(=O)Nc3ccc(Br)cc3)c2N)cc1OC,-14.7%,-1.2%,11.8%,11.2µM*,8.6%
CC(C)CNC(=S)N(CCCN(C)C)Cc1cc2cc3c(cc2[nH]c1=O)OCCO3,1.0%,8.9%,7.1%,-6.9%,-4.2%
O=C1/C(=C/c2ccncc2)SC(=S)N1C1CCS(=O)(=O)C1 (stereo not drawn),-5.5%,-5.3%,20.6µM*,-47.9%,21.0%
O=C(CCS(=O)(=O)c1ccccc1)N(CCCN1CCOCC1)c1nc2c(F)cccc2s1,-21.3%,-14.0%,13µM*,-52.8%,23.1µM*
CC(C)(C)C1=CC(=Nc2ccccc2N)C=C(C(C)(C)C)C1=O,-4.8%,10.4%,-6.5%,-13.4%,?
O=C(Nc1cccc(-c2nc3ccccc3[nH]2)c1)c1cccc(NC(=O)c2ccco2)c1,-3.6%,5.9%,?,-9.0%[7.66 µM],14.6µM*
CC1(C)Cc2ccccc2C2=NNC(=O)C2=N1,0.3%,?,?,-63.1%,8.2µM*
CCCCOc1ccc2c(c1)/C(=C(\C(Cl)=C(Cl)Cl)[N+](=O)[O-])N2,5.3%,-4.0%,?,8.5%,26.4%
COc1cccc(CNC(=O)CN2C(=O)COc3ccc(S(=O)(=O)N4CCCCC4)cc32)c1,.,25.3%,-1.9%,9.3%,14.7%
O=[N+]([O-])c1ccc(/C=[N+](\[O-])[C@@H]2CCCC[C@@H]2/[N+]([O-])=C/c2ccc([N+](=O)[O-])o2)o1,-34.6%,34.1%,23.1µM*,-24.4%,2.91µM*
O=C(NC1CCCCCC1)c1ccc([N+](=O)[O-])s1,6.2%,-1.5%,?,-70.9%,18.4µM*
Cc1cc(O)c(Oc2cc(C)cc(O)c2O)c(O)c1,-0.1%,-13.9%,30.4%,-23.3%,18.4µM*
O=C(CSc1cccc[n+]1[O-])C12CC3CC(CC(C3)C1)C2,6.5%,8.1%,-5.5%,-8.3%,4.4%
Oc1cccc(C(O)CNCc2ccc(-c3ccccc3)cc2)c1 (stereo not drawn),-1.3%,4.4%,16.4µM*,?,?
C/C(=N\NC(=S)Nc1cccc(C)c1)c1cc2ccccc2o1,5.9%,-5.0%,14.1µM*,-13.1%,12.7%
Cc1n[nH]c(C)c1CCN(C)C(=O)C1CCC(=O)N(CC2CCCCC2)C1 (stereo not drawn),1.4%,4.0%,1.8%,-2.7%,-3.6%
Cc1cc(C)c2c(c1)/C(=N\N=c1\sc3ccccc3n1C)C(=O)N2,7.1%,-9.1%,0.0%,?,-0.8%
Cc1cccc(N2CCN(C(=O)c3ccc(Cl)c(S(=O)(=O)NCc4ccco4)c3)CC2)c1C,14.2%,-0.3%,16.4µM*,-28.3%,?
CCCCCCn1cc(C(=O)OCC)c(=O)c2cc(F)c(F)cc21,20.3%,7.7%,6.8%,2.1%,1.7%
